This excerpt belongs to a sample that is enriched for hits.
GIRK2 activator = activators of NPY4-receptor-primed GIRK2 channels, summary, cell-based, HEK293, thallium flux; 34,000 tested, under 10 active; HEK293 GIRK2/NPY4 cells, thallium flux fluorescence; activation (% efficacy), % for hits at 37.5 µM; AID 1259324, 2017;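 active = primary screen hit, no activity in plain HEK293 cells, and in GIRK2-only cells above 5% efficacy rising with concentration; inactive = the rest, including fluorescent compounds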;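 also: efficacy is normalized control-subtracted fluorescence 15 s after thallium addition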
Target sequence (P48051 whole entry, looked up): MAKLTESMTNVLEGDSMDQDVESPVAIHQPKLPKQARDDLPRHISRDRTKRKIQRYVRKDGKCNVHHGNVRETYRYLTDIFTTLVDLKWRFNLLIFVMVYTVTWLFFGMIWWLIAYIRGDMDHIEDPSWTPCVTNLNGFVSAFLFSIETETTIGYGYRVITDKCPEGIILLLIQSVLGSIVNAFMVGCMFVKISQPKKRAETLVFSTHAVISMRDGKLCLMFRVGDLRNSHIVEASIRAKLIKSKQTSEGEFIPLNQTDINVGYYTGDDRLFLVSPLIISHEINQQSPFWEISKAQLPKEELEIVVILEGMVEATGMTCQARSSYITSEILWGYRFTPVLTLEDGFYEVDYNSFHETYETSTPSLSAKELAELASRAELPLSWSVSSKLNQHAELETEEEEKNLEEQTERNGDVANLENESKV
AMPAR-TARP mod = modulators of GluA2-stargazin AMPA receptor complexes, primary screen, cell-based, membrane potential dye; Voltage-dependent calcium channel gamma-2 subunit (Mus musculus) + Glutamate receptor 2 …; HEK293 GluA2+stargazin, membrane potential dye (FDSS), glutamate EC50; hits were called plate by plate, in both directions; calls only at 30 µM; actives 3.5% (n = 40,000); AID 1259245, 2017;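 active = any of four per-well response measures lying three or more SD from its plate-wide compound average, in either direction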
Large screens that a line does not name were inactive.

O=C(O)c1ccc(/C=C/C(=O)c2ccco2)cc1	AMPAR-TARP mod active (no result: GIRK2 activator)
O=C(CSc1nc2ccsc2c(=O)n1Cc1ccc2c(c1)OCO2)NCc1ccccc1Cl	none
CCOCCn1c(N2CCN(Cc3ccccc3C)CC2)nc2c1c(=O)[nH]c(=O)n2C	none (no result: GIRK2 activator)
COc1ccc(NC(=O)CSc2ccc(NC(=O)c3ccco3)nn2)cc1OC	AMPAR-TARP mod active
Cc1cccc(C)c1NC(=O)C(=O)NCC1CCN(C(C)C)CC1	none (no result: AMPAR-TARP mod)
COc1ccc(CCNS(=O)(=O)c2ccc(C(=O)Nc3cccnc3)o2)cc1OC	none
O=C(NCCn1nc(-c2cccs2)ccc1=O)NCc1ccccc1	none
O=C(Cn1c2c(c3ccccc31)CCC2)NCC1CCS(=O)(=O)C1 (stereo not drawn)	AMPAR-TARP mod active
COc1ccc(OCC(=O)Nc2ccc3c(c2)N(CCC(C)C)C(=O)C(C)(C)CO3)cc1	none (no result: GIRK2 activator)
CSc1ccc(-c2noc(CSc3nc4ccccc4c(=O)n3C)n2)cc1	none (no result: AMPAR-TARP mod)
CC(C)S(=O)(=O)c1cccc(C(=O)Nc2nc(-c3ccc(Cl)s3)cs2)c1	none
CS(=O)(=O)N1CCC(C(=O)Nc2nc(-c3cc4ccccc4oc3=O)cs2)CC1	none (no result: AMPAR-TARP mod)
COc1ccc2sc(N(CCN3CCOCC3)C(=O)c3ccc([N+](=O)[O-])o3)nc2c1	none (no result: GIRK2 activator)
O=C(NCCc1cccs1)c1nnn(-c2ccccc2Cl)c1-c1ccncc1	AMPAR-TARP mod active
CC1(C)CC(=O)C2=C(C1)NC1=C(C(=O)c3ccccc31)C2c1ccc(C(F)(F)F)cc1 (stereo not drawn)	AMPAR-TARP mod active (no result: GIRK2 activator)
CCN1CCc2c(sc(NC(=O)c3ccc(C)c(C)c3)c2-c2nc3ccccc3s2)C1	none (no result: GIRK2 activator)
CSc1ccccc1NC(=O)C(=O)NCC1CCN(Cc2cc(C)oc2C)CC1	AMPAR-TARP mod active
CCOCCn1c(=NC(=O)c2ccn(C)n2)sc2cc(C(=O)OCC)ccc21	AMPAR-TARP mod active
CCN(CC)C(=O)Cn1cc(C(=O)C(=O)N2CCN(Cc3ccccc3)CC2)c2ccccc21	none (no result: GIRK2 activator)
O=C(NCC1CCN(C(=O)c2cc3ccccc3o2)CC1)c1ccc2nsnc2c1	AMPAR-TARP mod active
O=C(C1CC1)N(CCc1cccs1)Cc1ccco1	none (no result: AMPAR-TARP mod)
COc1ccc(-c2nnc3ccc(OCCNC(=O)c4ccccc4Cl)nn23)cc1	none
COc1ccc(S(=O)(=O)N2CCCCC2CC(=O)NCc2ccc(Cl)cc2)cc1 (stereo not drawn)	none (no result: GIRK2 activator)
Cc1cc(C(=O)Nc2sc3c(c2C#N)CCN(Cc2ccccc2)C3)on1	none (no result: AMPAR-TARP mod)
CCOC(=O)c1c(C)c(C(=O)NCc2ccco2)c(C)n1CC	AMPAR-TARP mod active
COc1cccc(OCC(=O)NCC(C)(O)c2ccc(-c3ccccc3)cc2)c1 (stereo not drawn)	AMPAR-TARP mod active
O=C(Nc1nnc(Cc2cccs2)o1)c1ccccc1	none
CCOC(=O)CN1CC(c2nc(Cc3ccccc3OC)no2)C1	none (no result: AMPAR-TARP mod)
CCOC(=O)COc1ccc2c(=O)c(-c3ccccc3)c(C)oc2c1	none (no result: GIRK2 activator)
COc1ccc(-c2ccc(N3CCN(C(=O)Nc4ccc(C)c(F)c4)CC3)nn2)cc1	none (no result: GIRK2 activator)
O=C(CSCc1ccccc1)Nc1cc(Cl)ccc1Cl	none
COc1ccccc1-c1nnc(NC(=O)Cc2ccc(SC)cc2)o1	none (no result: GIRK2 activator)
COc1ccc(S(=O)(=O)CC(=O)Nc2nc(-c3ccc(C(C)C)cc3)cs2)cc1	none
COC(=O)c1c(NC(=O)c2ccn(C)n2)sc2c1CCN(Cc1ccccc1)C2	AMPAR-TARP mod active
COc1ccc(C(=O)N2CCN(c3nccn3-c3ccc(C)cc3)CC2)c(OC)c1	none
O=C(NCCC1=CCCCC1)C(=O)NCCn1nc(-c2ccco2)ccc1=O	none
CC(C)C(=O)N1CCc2ccc(NC(=O)Nc3cccs3)cc2C1	none
COc1ccc(C(=O)NCC2(c3ccc(F)cc3)CC2)cc1OC	none
CNC(=O)Cn1nnn(-c2ccc(NC(=O)COc3ccc(C(C)C)cc3)cc2)c1=O	none
COc1ccccc1C1(C(=O)N2CCC(c3ccsc3)CC2)CCOCC1	AMPAR-TARP mod active
COc1nn(C)cc1C(=O)Nc1ccc2c(c1)N(C(=O)c1ccco1)CC2	AMPAR-TARP mod active
O=C(CSc1ccc(NC(=O)c2ccco2)nn1)NCc1ccc2c(c1)OCO2	none
Cc1ccc(C)c(Sc2cc(N3CCC(C(=O)NCC(C)C)CC3)ncn2)c1	none
O=C(Cc1ccc(NC(=O)C23CC4CC(CC(C4)C2)C3)cc1)NC1CC1	none
CCC(=O)Nc1ccc(S(=O)(=O)NCCn2nc(-c3ccncc3)ccc2=O)cc1	none (no result: AMPAR-TARP mod)
CCCN1C(=O)/C(=C/c2ccc(N3CCCC3)cc2)NC1=S	AMPAR-TARP mod active (no result: GIRK2 activator)
CCOC(=O)c1ccc2nc(NC(=O)c3ccn(C)n3)sc2c1	AMPAR-TARP mod active
CC(C)n1nccc1-c1nnc(NC(=O)c2ccc(Cl)cc2Cl)o1	none
CCc1ccc(-c2cc3c(=O)[nH]nc(SCC(=O)NCc4ccccc4Cl)n3n2)cc1	none
COc1ccc(-c2ccc(=O)n(CCNC(=O)c3ccc(S(=O)(=O)N(C)C)cc3)n2)cc1	none (no result: GIRK2 activator)
Cc1nc(NC(=O)c2cccc(Br)c2)sc1C	AMPAR-TARP mod active
O=C(O)CCN1CCN(Cc2ccccc2)CC1	none
Cc1ccc(NC(=O)Cn2c(=O)n(C3CC3)c(=O)c3nscc32)c(C)c1	none
N#Cc1c(NC(=O)c2cc3ccccc3o2)sc2c1CCN(Cc1ccccc1)C2	AMPAR-TARP mod active (no result: GIRK2 activator)
COc1ccccc1CCNC(=O)CC1CCCCN1S(=O)(=O)c1ccccc1 (stereo not drawn)	none (no result: GIRK2 activator)
CCC(C(=O)Nc1cc(-c2cn3nc(OC)ccc3n2)ccc1OC)c1ccccc1 (stereo not drawn)	none
Cc1ccc(C)c(N2CCN(c3ccc(S(=O)(=O)c4ccccc4)nn3)CC2)c1	AMPAR-TARP mod active
O=C(NCCc1c[nH]c2ccccc12)c1cc2n(n1)C(C(F)(F)F)CC(c1ccco1)N2 (stereo not drawn)	AMPAR-TARP mod active (no result: GIRK2 activator)
O=C(c1ccc([N+](=O)[O-])cc1)N(Cc1ccncc1)c1nc2c(F)cccc2s1	none
COc1ccccc1C(=O)N(CCc1cccs1)c1nc2ccc(S(C)(=O)=O)cc2s1	AMPAR-TARP mod active
Cn1c(=O)c2c(nc(N=Nc3c(O)[nH]c4ccccc34)n2Cc2ccccc2)n(C)c1=O	none (no result: GIRK2 activator)
O=C(NCCOc1ccc(F)cc1)c1cc(Cl)ccn1	none (no result: GIRK2 activator)
Cc1cc(NC(=O)c2ccccc2C(F)(F)F)n(-c2nc(-c3ccc4c(c3)OCO4)cs2)n1	none
COc1cc(NC(=O)COc2ccc(C)cc2)ccc1N1CCCCC1=O	none
COc1cc(Br)c(/C=C/c2ccc3cccc(O)c3n2)cc1OC	none (no result: GIRK2 activator)
CCS(=O)(=O)c1cccc(C(=O)N(CCN2CCOCC2)c2nc3ccccc3s2)c1	none
CCOC(=O)C1CCN(C(=S)Nc2ccccc2OC)CC1	AMPAR-TARP mod active (no result: GIRK2 activator)
CC(=O)OC(COc1ccc(N(C)C(C)=O)cc1)Cn1c2ccccc2c2ccccc21 (stereo not drawn)	AMPAR-TARP mod active
O=S(=O)(Nc1ccc2c(c1)OCCO2)c1c(Cl)cccc1Cl	none

Assay outcomes (PubChem BioAssay)
